G9a inh-1 = blocks human histone lysine methyltransferase G9a. Q96KQ7. AID 504332. Potency, µM (doses to about 102 µM), most hits filed as inhibitors. G9a H3K9 monomethylation, AlphaScreen, 2 h. 350,000 compounds, 8.8% hits; note: nearly all actives have a fitted effect of over 75% in size
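Step 1: enzyme (final 20 nM) with compound, 15 min RT. Step 2: substrate peptide 500 nM and SAM 20 uM, 2 h RT. Step 3: anti-H3K9me1 antibody and AlphaScreen beads, 10 min, then plate read.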
L3MBTL1 block = blocks human L3MBTL1; AlphaScreen L3MBTL1–H3K9me1 peptide binding; Potency, µM (series often up to 57.1 µM), most hits filed as inhibitors; Q9Y468; 230,000 compounds, 0.66% hits; note: nearly all actives have a fitted effect of over 60% in size
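AlphaScreen proximity signal between nickel-chelate acceptor and streptavidin donor beads (final 10 ug/mL) reports binding of 50 nM L3MBTL1 to 75 nM biotin-H3 K9me1 peptide; complex incubated with compounds 30 min at room temperature; cefsulodin titration as control.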
BAZ2B inh = blocks human BAZ2B; AlphaScreen BAZ2B-H3K14Ac peptide displacement; Potency, µM (series often up to 114 µM), usual class: inhibitors; 360,000 compounds, 4.4% hits; note: nearly all actives have a fitted effect of over 60% in size
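Inhibition is scored as reduced AlphaScreen emission. The BAZ2B/b-H3(5-23)K14Ac complex (50 nM each) in PBS pH 7.4, 0.01% Tween-20 meets compound (up to 110 uM) for 30 min at RT before bead addition.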
HP1b chromo inh = blocks HP1-beta chromodomain binding to methylated histone tails; Potency, µM (series often up to 114 µM), hits mostly inhibitors; AlphaScreen HP1-beta / biotin-H3K9me3 peptide binding; P83916; AID 540317; 390,000 compounds, 0.56% hits; note: nearly all actives have a fitted effect of over 70% in size
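HP1-beta protein (50 nM final) preincubated 30 min at room temperature with biotinylated H3(1-18)K9me3 peptide (50 nM) in PBS pH 7.4, 0.01% Tween-20, then compound added for 30 min. AlphaScreen streptavidin donor/nickel chelate acceptor beads (10 ug/mL final), 30 min dark, luminescence read.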
JMJD2A Tudor = JMJD2A Tudor domain (human) inhibition. O75164. AlphaScreen JMJD2A-Tudor / H3K4me3 peptide binding. Potency, µM (doses to about 114 µM), most hits filed as inhibitors. 390,000 compounds, 4.4% hits; note: nearly all actives have a fitted effect of over 50% in size
Target sequence (O75164 whole entry, looked up, the tested form may be a part): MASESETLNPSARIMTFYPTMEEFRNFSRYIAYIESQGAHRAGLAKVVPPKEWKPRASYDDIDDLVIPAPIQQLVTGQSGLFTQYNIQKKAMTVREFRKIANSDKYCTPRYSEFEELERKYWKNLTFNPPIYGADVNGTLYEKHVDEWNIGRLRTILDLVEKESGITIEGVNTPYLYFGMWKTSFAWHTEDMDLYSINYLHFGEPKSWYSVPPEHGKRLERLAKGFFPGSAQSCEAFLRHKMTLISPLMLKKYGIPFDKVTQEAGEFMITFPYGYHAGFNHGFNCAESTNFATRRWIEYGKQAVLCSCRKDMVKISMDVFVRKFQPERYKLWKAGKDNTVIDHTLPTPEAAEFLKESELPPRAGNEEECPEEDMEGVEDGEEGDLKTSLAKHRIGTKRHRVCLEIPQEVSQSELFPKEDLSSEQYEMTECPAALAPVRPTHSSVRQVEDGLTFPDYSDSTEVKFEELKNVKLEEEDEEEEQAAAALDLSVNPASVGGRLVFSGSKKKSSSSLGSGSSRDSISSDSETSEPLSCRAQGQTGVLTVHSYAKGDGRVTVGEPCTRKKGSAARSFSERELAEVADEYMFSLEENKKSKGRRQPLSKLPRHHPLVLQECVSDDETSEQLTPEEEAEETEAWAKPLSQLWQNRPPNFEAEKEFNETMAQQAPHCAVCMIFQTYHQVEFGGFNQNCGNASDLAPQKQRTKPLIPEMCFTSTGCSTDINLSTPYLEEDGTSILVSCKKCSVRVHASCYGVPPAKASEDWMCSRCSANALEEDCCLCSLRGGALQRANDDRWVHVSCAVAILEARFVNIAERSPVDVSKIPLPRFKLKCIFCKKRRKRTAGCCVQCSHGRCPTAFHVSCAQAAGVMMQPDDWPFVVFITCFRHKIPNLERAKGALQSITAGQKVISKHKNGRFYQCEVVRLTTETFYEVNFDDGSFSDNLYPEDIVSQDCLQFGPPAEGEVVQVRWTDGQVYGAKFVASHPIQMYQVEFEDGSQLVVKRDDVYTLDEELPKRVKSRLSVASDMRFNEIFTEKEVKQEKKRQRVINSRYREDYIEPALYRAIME
Sfp PPTase inh = inhibitors of Bacillus subtilis Sfp phosphopantetheinyl transferase. 310,000 compounds, 3.5% hits. Q9F4F7. Potency, µM, hits mostly inhibitors. Biochemical Sfp PPTase activity, qHTS;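 note: the enzyme is Sfp with the accession as filed and its product quenches rhodamine fluorescence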
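With Hepes-Na pH 7.6 buffer containing 10 mM MgCl2, Sfp (15 nM) modified BHQ-2-YbbR (12.5 uM) using rhodamine-CoA (5 uM). Two reads 30 minutes apart at 525/598 nm yielded each well's rate.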
JMJD2E confirm = JMJD2E (human) demethylase inhibition, confirmation. shares compounds with JMJD2A Tudor. 140 compounds, 93% hits. AID 2677. Potency, µM (highest dose often 56.8 µM), usual class: inhibitors. Recombinant JMJD2E, FDH-coupled NADH fluorescence (FDH is formaldehyde dehydrogenase)
FDH inh = counter-screen for JMJD2E inhibitors: Pseudomonas putida formaldehyde dehydrogenase; FDH enzyme assay, NADH fluorescence kinetic; shares compounds with JMJD2A Tudor; Potency, µM (series often up to 56.7 µM), actives largely listed as inhibitors; 140 compounds, 10% hits
G9a inh-2 = inhibits human G9a histone lysine methyltransferase, hit confirmation. shares compounds with JMJD2A Tudor. G9a H3K9 monomethylation, AlphaScreen, 2 h. AID 588344. 370 compounds, 89% hits. Potency, µM, actives largely listed as inhibitors; note: nearly all actives have a fitted effect of over 65% in size
RGS4 confirm = inhibits human RGS4, hit validation. AID 602388. shares compounds with JMJD2A Tudor. RGS4 GAP activity, Transcreener GDP fluorescence polarization. Potency, µM, hits mostly inhibitors. 25 compounds, 80% hits
Hits are given with their value; – = inactive; ? = inconclusive; · = no result given; [ ] = dose if it differs, or a comment. Compounds with a hit are over-represented: about 12% of the library has one in this group of screens. Calls come from the whole dose curve; as a rule, active = well fitted curve in the direction sought with a large enough effect; inconclusive = small, poorly fitted or top-dose-only effect, or another doubt; inactive = no such curve, though single readings can be large; an effect the other way counts as inactive or inconclusive.

SMILES | G9a inh-1 | L3MBTL1 block | BAZ2B inh | HP1b chromo inh | JMJD2A Tudor | Sfp PPTase inh | G9a inh-2 | others
COC(=O)c1ccc(OC(=O)C2CC(=O)N(c3ccc(C)cc3C)C2)cc1 (stereo not drawn) | ? | –[11.4 µM] | – | – | – | – | 28
CCN(CC)c1ccc(NC(=O)COC(=O)C2CCN(c3ccc(C(F)(F)F)cn3)CC2)cc1 | 1.6µM | ? | ? | ? | 16µM | · | 2.8
CCCOc1ccc(N2C(=O)CC(NCc3cccnc3)C2=O)cc1 (stereo not drawn) | · | – | – | – | – | – | ·
CCOC(=O)C1CCCN(C(=O)c2ccc(C)c(NC(=O)C3=C(C)OCCS3)c2)C1 (stereo not drawn) | – | · | – | – | – | – | ·
COc1ccc(OC)c(CN2CCN(C(=O)c3cccc4ccccc34)CC2)c1 | 2.5µM | – | 40µM | 22µM | 10µM | – | 22
CC(OC(=O)c1cccc(S(=O)(=O)N2CCOCC2)c1)C(=O)NC1CCCCC1C (stereo not drawn) | ? | – | – | – | – | · | 35
S=C(Nc1ccccn1)NC1CCCC1 | 0.35µM | – | – | – | – | 45µM | 3.2
CC(C)c1ccc(Nc2c(-c3ccco3)nc3ccccn23)cc1 | ? | · | ? | – | ? | · | · | RGS4 confirm=?
CN(CC(=O)Nc1ccc(N2CCOCC2)cc1)Cc1c(O)ccc2ccccc12 | 0.5µM | – | ? | – | 56µM | ? | 0.25
COc1ccc(C(=O)c2sc(Nc3cccc(OC)c3)c(C(=O)Nc3cccc(C)c3C)c2N)cc1 | ? | · | – | – | ? | – | 4.5
CCOC(=O)c1ccc(N2Cc3ccccc3C2=N)cc1 | – | · | – | – | – | – | ·
c1ccc(-n2nnnc2SCc2cn3ccccc3n2)cc1 | ? | · | ? | – | – | – | 28
Cc1ccc(OCCCC(=O)Nc2sc3c(c2C(N)=O)CCC(C)C3)cc1 (stereo not drawn) | – | · | – | – | – | · | ·
Cc1ccc(-c2nc3ccccn3c2Nc2ccc3c(c2)OCO3)o1 | 7.9µM | · | 35µM | ? | 50µM | · | · | RGS4 confirm=?
O=c1c(-c2ccccc2)nc2cnc(N3CCNCC3)nc2n1C1CC1 | –[12.7 µM] | · | · | · | · | – | ·
O=C(Nc1ccc(N2CCCC2)cc1)c1cccc(F)c1 | ? | – | ? | ? | 50µM | – | 1.6
CCOC(=O)N1CCc2c(sc(NCc3cccs3)c2C(=O)Nc2cc(Cl)ccc2OC)C1 | 1.1µM | · | – | – | ? | · | 2.3
COc1cccc(C2=NS(=O)(=O)N(C)C(C(=O)Nc3ccccc3SC)=C2)c1 | – | · | – | – | – | · | ·
Cc1ccc(NC2CC(=O)N(c3ccc(C)cc3)C2=O)cc1 (stereo not drawn) | – | · | – | – | –[11.4 µM] | – | ·
Cc1ccc(NC(=O)C2C3C=CC4(O3)C2C(=O)N(CCN2CCOCC2)C4C(=O)NC2CCCCC2)cc1C (stereo not drawn) | ? | · | – | – | – | – | ·
CC(C)c1ccc(N2C(=O)CC(Sc3ncn[nH]3)C2=O)cc1 (stereo not drawn) | 1.3µM | · | – | – | 7.1µM | 56µM | · | JMJD2E confirm=5.6µM;FDH inh=0.25µM
CCN(CC)c1ccc(NC(=O)Cn2nnc(-c3cccc(OC)c3OC)n2)c(C)c1 | 0.71µM | · | – | – | – | – | 7.1
CC(=O)N1C(C(=O)O)Cc2c([nH]c3ccccc23)C1(C)C (stereo not drawn) | – | – | – | – | – | – | ·
COCCCn1c2nc3ccccc3nc2c2c(=O)n(Cc3ccc(Cl)cc3)cnc21 | – | – | – | – | – | ? | ·
O=C(Nc1ccc(N2CCCC2)cc1)c1ccccc1F | 1.8µM | – | ? | – | ? | ? | 2.8
SMILES | G9a inh-1 | L3MBTL1 block | BAZ2B inh | HP1b chromo inh | JMJD2A Tudor | Sfp PPTase inh | G9a inh-2 | others
Cc1ccccc1COC(=O)c1cc([N+](=O)[O-])ccc1N1CCOCC1 | ? | · | – | – | ? | – | ·
CCn1c(CSc2nc3ccccc3s2)nnc1SCC(=O)c1ccc(O)c(O)c1 | 0.79µM | · | 35µM | – | 45µM | – | 1.4
CC(C)CCC[C@@H](C)[C@H]1CC[C@H]2[C@@H]3CC=C4CC(O)CC[C@]4(C)[C@H]3CC[C@]12C (stereo partly drawn) | · | · | · | · | · | – | ·
O=C(N/N=C1\CC2CC=CC12)c1ccc(O)cc1 (stereo not drawn) | – | – | · | – | – | – | ·
COc1ccc(Cl)cc1NC(=O)c1c(NCc2cccs2)sc2c1CCCC2 | 1.4µM | · | – | – | ? | · | 4.1
CC1=C(C(=O)Nc2cccnc2)C(c2ccccc2)n2nc(SCc3ccccc3F)nc2N1 (stereo not drawn) | – | · | – | – | – | · | ·
O=S(=O)(c1cccs1)N1CN(C2CCCCC2)c2nc3ccccc3nc21 | · | – | ? | – | ? | – | ·
COc1ccc(C)cc1NC(=O)C(NCC(O)c1ccccc1)c1ccccc1 (stereo not drawn) | 2.8µM | · | 22µM | ? | 10µM | ? | 14
O=C(Cc1ccc(S(=O)(=O)N2CCCC2)s1)N1CCN(c2ccccc2)CC1 | ? | ? | · | – | – | – | ·
O=C(CSc1cn[nH]n1)Nc1cccc(C(=O)O)c1 | 0.71µM | · | – | 18µM | 8.9µM | 35µM | 1.3
CCOC(=O)CNC(=O)CSc1nnc(-c2ccccc2)n1Cc1ccco1 | ? | · | – | – | 45µM | 13µM | 4.5
COc1ccc(N2CCN(Cc3nc(-c4ccc(Cl)cc4Cl)no3)CC2)cc1 | 2.2µM | ? | 35µM | ? | 25µM | – | 4.5
COC(=O)N1c2ccccc2C23[C@@H]4CN5CCC[C@]6(CCC12C(O)(C6)C4=O)[C@H]53 | · | · | · | · | · | – | ·
CNc1cc(-c2ccccc2C(F)(F)F)ncn1 | –[0.501 µM] | · | · | · | · | – | ·
O=C(Nc1ccc(F)cc1)c1oc2ccccc2c1NC(=O)C12CC3CC(CC(C3)C1)C2 | – | · | – | – | – | · | ·
CCC(Cc1ccccc1)NC(=O)CN1C(=O)COc2ccc(S(=O)(=O)N3CCCCCC3)cc21 (stereo not drawn) | – | · | – | – | – | · | ·
CN(C)c1ccc(NC(=O)c2ccc([N+](=O)[O-])cc2Cl)cc1 | 2µM | – | – | – | – | – | 6.3
CCC(=O)N1CCc2cc(Br)cc(S(=O)(=O)N3CCCC(C(=O)Nc4ccc(C(C)C)cc4)C3)c21 (stereo not drawn) | – | · | – | – | – | · | ·
O=Cc1ccccc1OCCOc1ccccc1C=O | – | – | – | – | – | – | ·
O=C(Nc1ccc(N2CCCC2)cc1)c1cccc(-c2cc3ccccc3oc2=O)c1 | 1.6µM | – | ? | 8.9µM | 28µM | 16µM | 1.1
CCS(=O)(=O)c1ccc2oc(=O)c(/C=C(\O)c3ccc(Cl)cc3)nc2c1 | – | – | ? | – | – | – | ·
Cc1ccc(OCC(=O)Nc2ccc3nc(SCC(=O)N4CCCC4)sc3c2)cc1C | – | · | – | – | – | · | ·
